Screening data as filed in PubChem.
Compounds with a hit are over-represented: about 4.8% of the library has one in this group of screens.
DAX1 inh-1 – inhibitors of DAX1 repression of SF-1 activated StAR promoter | HEK293T StAR-luciferase reporter, SF-1/DAX-1 repression relief | hit rate 1.1% among 370,000 | inhibition, % at 6.8 µM | AID 652010;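 active = inhibition above the mean over all tested compounds plus 3 SD, cut at about 3.6% in these data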;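 also: higher inhibition means more luminescence from relief of DAX-1 repression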
DAX1 inh-2 – NR0B1 (DAX1) inhibition. HEK293 Gal4-DAX1 luciferase reporter, luminescence. inhibition, % at 6.75 µM. hit rate 0.99% among 340,000. AID 504766;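 active = inhibition above the mean over all tested compounds plus 3 SD, cut at about 4.2% in these data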;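 also: inhibition shows as a rise in luminescence from relieved DAX1 repression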
Target sequence (P51843 207-470 limits assumed): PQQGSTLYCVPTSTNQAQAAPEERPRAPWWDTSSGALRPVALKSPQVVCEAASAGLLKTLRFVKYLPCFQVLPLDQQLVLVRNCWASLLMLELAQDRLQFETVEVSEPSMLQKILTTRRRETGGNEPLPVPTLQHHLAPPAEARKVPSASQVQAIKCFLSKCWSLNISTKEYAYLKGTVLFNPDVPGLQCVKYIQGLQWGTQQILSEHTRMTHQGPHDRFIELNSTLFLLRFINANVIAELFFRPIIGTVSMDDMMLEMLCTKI
ssDAF12 agonist – activators of S. stercoralis DAF-12 nuclear receptor. HEK293 ssDAF-12/GRIP1 lit1-tk-luc reporter, luminescence; % of 3 µM dafachronic acid response. activation, % at 6.8 µM. hit rate 1% among 370,000. AID 652126;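 active = activation above the mean over all tested compounds plus 3 SD, cut at about 0.9% in these data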
hcDAF-12 act – activators of H. contortus DAF-12 nuclear receptor; HEK293 hcDAF-12 lit1-tk-luc reporter, luminescence; 0% DMSO, 100% Δ7-dafachronic acid; activation, % at 6.8 µM; hit rate 1.4% among 370,000; AID 652067;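 active = activation above the mean of all tested compounds plus 3 SD, cut at about 5.5% in these data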
SMARCA2 act – activators of SMARCA2 function; MG213 cells, MMTV-luciferase reporter, dexamethasone, overnight; activation, % at 9.1 µM; hit rate 1% among 370,000; AID 652017; in the data active = activation above about 7.8%
hgDAF12 agonist – activates the H. glycines DAF-12 receptor ligand-binding domain; HEK293 GAL4-hgDAF12 UAS-luciferase reporter, agonist luminescence; normalized to butyrate control; activation, % at 6.8 µM; hit rate 1.8% among 370,000; AID 687014;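 active = activation above a cutoff set at the mean of all screened compounds plus 3 SD, cut at about 10% in these data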
Numbers stand for hits; i = inactive; nt = no result shown.

SMILES	DAX1 inh-1	DAX1 inh-2	ssDAF12 agonist	hcDAF-12 act	SMARCA2 act	hgDAF12 agonist
O=C/C(=C\Nc1ccccn1)c1nc2ccccc2o1	i	i	i	5.8	i	i
CN(CC(=O)Nc1ccccc1Br)C(=O)c1cccn1C	i	i	i	i	i	i
Cc1nn(C)c(=O)n1-c1ccc(Oc2ccccc2)cc1	i	i	i	i	i	i
CC(C)(C)c1ccc(-c2ncccc2O)cc1	i	i	i	i	i	i
COc1ccc(OC)c2sc(N3CCc4ccccc4C3)nc12	i	i	i	i	i	i
O=C(Cc1ccc(Cl)cc1)Nc1ccc(SC(F)F)cc1	i	i	i	i	i	11
Cc1cccc(NC(=O)c2sc3ncn(CC(=O)N4CCN(c5ccccn5)CC4)c(=O)c3c2C)c1	i	i	i	i	i	i
CN(Cc1ccccc1)C(=O)c1ccc(NC(=O)Cc2ccc(NC(=O)C3CCCN(C(=O)C4CC4)C3)cc2)cc1 (stereo not drawn)	i	i	i	i	i	i
CCNC(=O)CCc1nc(-c2ccc(C(C)C)cc2)no1	nt	nt	i	i	nt	i
CCOc1ccc(-c2ccc(SCc3ccccn3)nn2)cc1	i	i	i	i	i	i
Cc1cc(NC(=O)c2cc(-c3ccc(C)s3)nc3ccccc23)no1	i	i	1.7	i	i	i
N#Cc1cc(O)c(-n2nnc3ccccc32)cc1C#N	i	i	i	i	i	i
Cc1ccc(C2=NN(C(=O)CCCC(=O)O)C(c3ccco3)C2)cc1 (stereo not drawn)	i	i	1.1	i	i	i
COc1ccc2[nH]c(=O)c(CN(C(=O)c3cccnc3)c3ccc(C)c(C)c3)cc2c1	i	i	i	i	i	i
CN(C)S(=O)(=O)c1ccc(NC(=O)/C=C/c2ccccc2Cl)cc1	i	i	i	i	i	i
N#CCCN(Cc1cccnc1)C(=S)NC(=O)c1ccccc1	i	4.6	i	i	i	i
O=[N+]([O-])c1ccc2[nH]c(=S)sc2c1	i	i	2.2	i	i	i
CCN(CC(=O)Nc1ccc(NC(C)=O)cc1)C(=O)CN1C(=O)NC2(CCCC2)C1=O	i	i	i	i	i	i
Cn1cnnc1SCC(=O)NC(=O)NCc1ccccc1	i	i	i	i	i	i
O=C(Nc1ccccc1)c1ccncc1	i	i	i	i	i	i
CC(=O)NCCN=C(C)c1sc2ccccc2c1O	i	i	i	i	i	i
O=C(Nc1ccc(N2CCOCC2)cc1)c1ccc(Br)o1	i	i	i	i	i	12
CN1C(=O)c2ccccc2Cc2c(NCc3ccccc3)ncnc21	i	i	i	i	i	i
O=C(Nc1nc2cc3c(cc2s1)OCO3)c1ccc(N2C(=O)CCC2=O)cc1	i	i	1.4	i	i	i
Cc1cc(C)c(NC(=O)CN(C)C(=O)CCC(=O)c2ccc(C)s2)c(C)c1	i	i	i	i	i	i
SMILES	DAX1 inh-1	DAX1 inh-2	ssDAF12 agonist	hcDAF-12 act	SMARCA2 act	hgDAF12 agonist
O=C(Nc1ccc(F)cc1F)c1ccc2nc(N3CCOCC3)sc2c1	i	i	i	i	i	i
CCC(=O)Nc1ccc(C(=O)Nc2ccc3c(c2)OCO3)cc1	i	i	i	i	i	i
O=C1[C@H](Cc2ccccc2)NCC=CC[C@@H](c2ccc(Cl)cc2)N1Cc1ccccc1	i	i	i	i	i	i
Cc1nc2c(-c3ccc(F)cc3)cnn2c2c1CCC2	i	i	i	5.7	i	i
C/C(=N\NC(=O)COc1ccc(C)cc1C(C)C)c1ccc(-n2ccnc2)cc1	i	i	i	i	i	11.1
O=C(Nc1nnc(-c2ccccc2F)s1)c1cccnc1	i	5.1	i	i	i	i
COc1ccc(C(C(=O)Nc2ccc(F)cc2)N2CCN(CC(=O)N3CCCC3)CC2)cc1 (stereo not drawn)	4.2	nt	i	i	i	i
CCOC(=O)N/N=C\C=C\c1ccc2c(c1)OCO2	i	5.2	i	i	i	i
Cc1cc(NC(=O)C(C)C)ncc1NC(=O)c1ccco1	i	5.9	i	i	i	i
O=C(NCCc1ccccc1)C1CCN(C(=O)c2ccc(F)cc2)CC1	i	i	i	i	i	i
CCC(C)(C)NC(=O)CN(Cc1cccs1)C(=O)CNS(=O)(=O)c1ccc(C)cc1	i	6.4	i	i	i	i
CCCOc1cccc(C(=O)Nc2cccc3ncccc23)c1	i	i	i	i	i	i
O=C(Nc1ccc(Br)cc1Br)Nc1cccc2[nH]c([C@@H]3O[C@H](CO)[C@@H](O)[C@H](O)[C@H]3O)nc12	i	nt	0.9	i	i	i
COc1ccc(CCNC(=S)NC(=O)c2c(-c3ccccc3Cl)noc2C)cc1OC	i	nt	i	i	i	i
CCc1ccc2nc3n[nH]c(N)c3cc2c1	i	i	i	i	i	11
CCN1CCN(C(C(=O)NC2CCCCC2)c2ccnc3ccccc23)CC1 (stereo not drawn)	i	nt	i	i	i	i
CC(C)=CCCC1(C)C=Cc2c(c(C)cc3c2[nH]c2cc(O)ccc23)O1 (stereo not drawn)	i	4.9	i	i	i	i
O=C(Nc1ccccc1Oc1ccccc1)c1ccccc1F	i	i	i	i	9.5	i
O=C(CSc1nncc(=O)[nH]1)Nc1cccc([N+](=O)[O-])c1	i	i	i	i	i	i
Cc1nc(Nc2ccc(F)cc2)nc(Nc2ccc(F)cc2)c1[N+](=O)[O-]	i	4.7	i	i	i	i
Cn1cccc1C(=O)C(=O)Nc1cc(Cl)cc(Cl)c1	i	i	i	i	i	i
O=C(Cn1cnc([N+](=O)[O-])n1)N/N=C/c1cc(Cl)ccc1O	i	i	i	i	i	i
O=C(NCCN1CCC(n2c(=O)[nH]c3ccccc32)CC1)c1cccc(Cl)c1	i	nt	i	i	i	19
COC(=O)[C@]12C=CCN1[C@H](c1ccc(OC)c(OC)c1)c1c(c3ccccc3n1S(=O)(=O)c1ccc(C)cc1)C2	i	nt	3.8	i	i	i
CCOC(=O)CNC(=O)/C=C/c1ccc2c(c1)OCO2	i	i	0.9	i	i	i
SMILES	DAX1 inh-1	DAX1 inh-2	ssDAF12 agonist	hcDAF-12 act	SMARCA2 act	hgDAF12 agonist
CC1(C)c2ccccc2C(=O)c2ccccc21	i	i	i	i	i	i
Cc1cc(C(=O)Nc2cccc3cccnc23)ccc1[N+](=O)[O-]	i	i	i	5.9	i	i
Cc1ccc(SCCSc2nc(C)cc(=O)[nH]2)cc1	i	5.0	i	i	i	i
Cc1ccc(OCC(=O)NCC(=O)Nc2ccc(F)cc2)c([N+](=O)[O-])n1	i	i	i	i	i	i
COc1ccc(S(=O)(=O)N2CCN(C(=O)C3CC3)CC2)cc1	i	4.2	i	i	i	i
CC(C)(C)CC(=O)Nc1cccc(-c2cn3cccnc3n2)c1	i	i	i	i	i	11
